Measured values taken from PubChem BioAssay (NCI).
The panel holds about 79,000 compounds, 15% with a hit somewhere; the sample as a whole holds those more often. Values without a mark were called inactive. The source made the active and inactive calls. Cut-off read from the data, not from the text of the source: active = growth inhibition above about 70%; inactive = the rest.

Experiments:
[1] = NCI Yeast Anticancer Drug Screen. Data for the wt2 strain (AID 169); conditions: S. cerevisiae wt2 strain growth inhibition, active compounds read high
In short: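 Steps: yeast strain treated with compound; growth recorded; inhibition calculated relative to cultures given vehicle alone.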

[2] = NCI Yeast Anticancer Drug Screen. Data for the mlh1 strain (AID 171);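 note: 0% = growth of vehicle-treated control cultures of the same strain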; conditions: S. cerevisiae mlh1 strain growth inhibition, active compounds read high
In short: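 Yeast screen: mutant strain plus compound, growth scored against vehicle control wells.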

[3] = NCI Yeast Anticancer Drug Screen. Data for the sgs1 strain (AID 173);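 note: 0% = growth of vehicle-only control cultures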; conditions: S. cerevisiae sgs1 mutant, active compounds read high
In short: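 Inhibition of yeast growth served as the measure. The mutant strain was treated with each compound, and growth was normalised to cultures receiving vehicle alone.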

[4] = NCI Yeast Anticancer Drug Screen. Data for the mlh1 rad18 strain (AID 175); conditions: S. cerevisiae mlh1 rad18 strain growth inhibition, active compounds read high
In short: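 Compound-treated yeast growth, normalised to vehicle controls. Strain bears defined DNA repair mutations.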

[5] = NCI Yeast Anticancer Drug Screen. Data for the rad18 strain (AID 177); conditions: S. cerevisiae rad18 mutant growth inhibition, active compounds read high
In short: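 Inhibition values reflect reduced yeast growth compared with vehicle-treated controls, using a strain engineered with a DNA damage repair defect.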

[6] = NCI Yeast Anticancer Drug Screen. Data for the rad52 strain (AID 147);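 note: 0% = growth of vehicle-treated control cultures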; conditions: S. cerevisiae rad52 mutant growth inhibition, active compounds read high
In short: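 Genetically altered yeast (DNA damage repair defect) treated with compound; inhibition calculated relative to vehicle.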

[7] = NCI Yeast Anticancer Drug Screen. Data for the wt1 strain (AID 149);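 note: 0% = growth of vehicle-treated wt1 cultures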; conditions: S. cerevisiae wt1 strain (SPY 50644) growth inhibition, active compounds read high
In short: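 Each compound is tested on wt1 yeast and the loss of growth versus vehicle gives the inhibition value.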

[8] = NCI Yeast Anticancer Drug Screen. Data for the rad50EPP+ strain (AID 151);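 note: 0% = growth of vehicle-treated control cultures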; conditions: S. cerevisiae rad50 mutant strain, active compounds read high
In short: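 Strain rad50EPP+; compound exposure; % growth inhibition vs vehicle.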

[9] = NCI Yeast Anticancer Drug Screen. Data for the mgt1 strain (AID 153); conditions: S. cerevisiae mgt1 mutant growth inhibition, active compounds read high
In short: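 Read-out: yeast growth inhibition vs vehicle control. Strain mgt1, drawn from a panel altered in DNA damage repair or cell cycle control.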

[10] = NCI Yeast Anticancer Drug Screen. Data for the rad50 strain (AID 155);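 note: 0% = growth of vehicle-only cultures of the same strain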; conditions: S. cerevisiae rad50 strain growth inhibition, active compounds read high
In short: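 Vehicle-treated cultures provide the reference for the growth inhibition reported for compound-exposed, repair-deficient yeast.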

[11] = NCI Yeast Anticancer Drug Screen. Data for the mec2-1 strain (AID 157); conditions: S. cerevisiae mec2-1 strain, active compounds read high
In short: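 Cells of the genetically defined mec2-1 yeast strain are incubated with test compound. Inhibition of growth is calculated against vehicle-treated controls.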

[12] = NCI Yeast Anticancer Drug Screen. Data for the rad14 strain (AID 159);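 note: 0% = growth of vehicle-treated control cultures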; conditions: S. cerevisiae rad14 strain growth inhibition, active compounds read high
In short: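 Inhibition of growth is reported for a repair-deficient yeast mutant following compound treatment, calculated relative to cultures that received vehicle.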

[13] = NCI Yeast Anticancer Drug Screen. Data for the sgs1 mgt1 strain (AID 161);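 note: 0% = growth of cultures given vehicle only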; conditions: S. cerevisiae sgs1 mgt1 strain, active compounds read high
In short: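 Test agents were incubated with a DNA-repair-mutant yeast strain. Growth was then read and compared against vehicle-treated controls.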

[14] = NCI Yeast Anticancer Drug Screen. Data for the CLN2oe strain (AID 163);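 note: 0% = growth of vehicle-only control cultures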; conditions: S. cerevisiae CLN2oe strain, active compounds read high
In short: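 Strain altered in cell-cycle control, incubated with compound; growth compared to solvent-treated controls.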

[15] = NCI Yeast Anticancer Drug Screen. Data for the cln2 rad14 strain (AID 165);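 note: 0% = growth equal to vehicle treated cultures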; conditions: S. cerevisiae cln2 rad14 strain, active compounds read high
In short: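 The screen exposed genetically defined yeast (cln2 rad14) to test compounds and scored growth inhibition relative to vehicle-treated controls.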

[16] = NCI Yeast Anticancer Drug Screen. Data for the bub3 strain (AID 167); conditions: S. cerevisiae bub3 mutant strain, active compounds read high
In short: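 Mutant yeast screening strain plus compound; vehicle-treated cultures serve as the 0% inhibition reference.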

[17] = at 5.0 µM (retest, dose inferred, filed as 0.5)
[18] = at 50.0 µM (retest, dose inferred, filed as 5.0)

Q: Which results are given for `O=C(O)CCCc1cc(I)c(N(CCCl)CCCl)c(I)c1`?
A: growth inhibition ([1]; at 1.2 µM): -13%; growth inhibition ([1]; at 3.7 µM): -14%; growth inhibition ([1]; at 11.0 µM): -19%; growth inhibition ([1]; at 33.0 µM): 91% (active); growth inhibition ([1]; at 100.0 µM): 97% (active); growth inhibition ([2]; at 1.2 µM): -50%; growth inhibition ([2]; at 3.7 µM): -29%; growth inhibition ([2]; at 11.0 µM): -38%; growth inhibition ([2]; at 33.0 µM): 85% (active); growth inhibition ([2]; at 100.0 µM): 95% (active); growth inhibition ([3]; at 1.2 µM): -40%; growth inhibition ([3]; at 3.7 µM): -46%; growth inhibition ([3]; at 11.0 µM): -24%; growth inhibition ([3]; at 33.0 µM): 88% (active); growth inhibition ([3]; at 100.0 µM): 96% (active); growth inhibition [4, 17]: 25%; growth inhibition [4, 18]: 98% (active); growth inhibition ([4]; at 50.0 µM): 69.3%; growth inhibition ([5]; at 1.2 µM): -63%; growth inhibition ([5]; at 3.7 µM): -50%; growth inhibition ([5]; at 11.0 µM): -13%; growth inhibition ([5]; at 33.0 µM): 76% (active); growth inhibition ([5]; at 100.0 µM): 93% (active)

Q: For `O=C(O)CCCOc1cc(Cl)c(Cl)cc1Cl`, which growth inhibition ([6]; at 1.2 µM) is on record?
A: -13%

Q: And the growth inhibition ([6]; at 3.7 µM)?
A: -4%

Q: And the growth inhibition ([6]; at 11.0 µM)?
A: 1%

Q: And the growth inhibition ([6]; at 33.0 µM)?
A: 45%

Q: And the growth inhibition ([6]; at 100.0 µM)?
A: 75% (active)

Q: And the growth inhibition ([7]; at 1.2 µM)?
A: -1%

Q: What about the growth inhibition ([7]; at 3.7 µM) of the same molecule?
A: -9%

Q: And the growth inhibition ([7]; at 11.0 µM)?
A: 2%

Q: What about the growth inhibition ([7]; at 33.0 µM) of the same molecule?
A: 22%

Q: What about the growth inhibition ([7]; at 100.0 µM) of the same molecule?
A: 71% (active)

Q: What about the growth inhibition ([8]; at 1.2 µM) of the same molecule?
A: -10%

Q: And the growth inhibition ([8]; at 3.7 µM)?
A: -6%

Q: And the growth inhibition ([8]; at 11.0 µM)?
A: 13%

Q: What about the growth inhibition ([8]; at 33.0 µM) of the same molecule?
A: 43%

Q: What about the growth inhibition ([8]; at 100.0 µM) of the same molecule?
A: 70% (active)

Q: What about the growth inhibition ([9]; at 1.2 µM) of the same molecule?
A: -17%

Q: And the growth inhibition ([9]; at 3.7 µM)?
A: -32%

Q: And the growth inhibition ([9]; at 11.0 µM)?
A: -13%

Q: What about the growth inhibition ([9]; at 33.0 µM) of the same molecule?
A: 35%

Q: And the growth inhibition ([9]; at 100.0 µM)?
A: 80% (active)

Q: And the growth inhibition ([10]; at 1.2 µM)?
A: -10%

Q: What about the growth inhibition ([10]; at 3.7 µM) of the same molecule?
A: -17%

Q: And the growth inhibition [10, 17]?
A: 40%

Q: What about the growth inhibition ([10]; at 11.0 µM) of the same molecule?
A: -5%

Q: What about the growth inhibition ([10]; at 33.0 µM) of the same molecule?
A: 42%

Q: And the growth inhibition [10, 18]?
A: 98% (active)

Q: And the growth inhibition ([10]; at 50.0 µM)?
A: 82% (active)

Q: What about the growth inhibition ([10]; at 100.0 µM) of the same molecule?
A: 78% (active)

Q: And the growth inhibition ([11]; at 1.2 µM)?
A: -24%

Q: And the growth inhibition ([11]; at 3.7 µM)?
A: -13%

Q: What about the growth inhibition [11, 17] of the same molecule?
A: 52%

Q: And the growth inhibition ([11]; at 11.0 µM)?
A: 4%

Q: And the growth inhibition ([11]; at 33.0 µM)?
A: 34%

Q: What about the growth inhibition [11, 18] of the same molecule?
A: 98% (active)

Q: And the growth inhibition ([11]; at 50.0 µM)?
A: 74.8% (active)

Q: What about the growth inhibition ([11]; at 100.0 µM) of the same molecule?
A: 90% (active)

Q: And the growth inhibition ([12]; at 1.2 µM)?
A: -13%

Q: What about the growth inhibition ([12]; at 3.7 µM) of the same molecule?
A: -4%

Q: What about the growth inhibition ([12]; at 11.0 µM) of the same molecule?
A: -4%

Q: What about the growth inhibition ([12]; at 33.0 µM) of the same molecule?
A: 17%

Q: And the growth inhibition ([12]; at 100.0 µM)?
A: 81% (active)

Q: And the growth inhibition [13, 17]?
A: -17%

Q: What about the growth inhibition [13, 18] of the same molecule?
A: 18%

Q: And the growth inhibition ([13]; at 50.0 µM)?
A: 77.2% (active)

Q: What about the growth inhibition ([14]; at 1.2 µM) of the same molecule?
A: 0%

Q: And the growth inhibition ([14]; at 3.7 µM)?
A: -15%

Q: What about the growth inhibition ([14]; at 11.0 µM) of the same molecule?
A: -11%

Q: And the growth inhibition ([14]; at 33.0 µM)?
A: 4%

Q: What about the growth inhibition ([14]; at 100.0 µM) of the same molecule?
A: 60%

Q: And the growth inhibition [15, 17]?
A: 10%

Q: And the growth inhibition [15, 18]?
A: 47%

Q: And the growth inhibition ([15]; at 50.0 µM)?
A: 75.5% (active)

Q: What about the growth inhibition ([16]; at 1.2 µM) of the same molecule?
A: -6%

Q: What about the growth inhibition ([16]; at 3.7 µM) of the same molecule?
A: -3%

Q: What about the growth inhibition [16, 17] of the same molecule?
A: 28%

Q: What about the growth inhibition ([16]; at 11.0 µM) of the same molecule?
A: -2%

Q: And the growth inhibition ([16]; at 33.0 µM)?
A: 43%

Q: What about the growth inhibition [16, 18] of the same molecule?
A: 52%

Q: And the growth inhibition ([16]; at 50.0 µM)?
A: 83.4% (active)

Q: And the growth inhibition ([16]; at 100.0 µM)?
A: 78% (active)

Q: What about the growth inhibition ([1]; at 1.2 µM) of the same molecule?
A: -6%

Q: And the growth inhibition ([1]; at 3.7 µM)?
A: -11%

Q: What about the growth inhibition ([1]; at 11.0 µM) of the same molecule?
A: -4%

Q: And the growth inhibition ([1]; at 33.0 µM)?
A: 30%

Q: What about the growth inhibition ([1]; at 100.0 µM) of the same molecule?
A: 80% (active)

Q: What about the growth inhibition ([2]; at 1.2 µM) of the same molecule?
A: -20%

Q: And the growth inhibition ([2]; at 3.7 µM)?
A: -27%

Q: What about the growth inhibition ([2]; at 11.0 µM) of the same molecule?
A: 2%

Q: What about the growth inhibition ([2]; at 33.0 µM) of the same molecule?
A: 40%

Q: What about the growth inhibition ([2]; at 100.0 µM) of the same molecule?
A: 80% (active)

Q: And the growth inhibition ([3]; at 1.2 µM)?
A: -13%

Q: And the growth inhibition ([3]; at 3.7 µM)?
A: -18%

Q: And the growth inhibition ([3]; at 11.0 µM)?
A: 2%

Q: And the growth inhibition ([3]; at 33.0 µM)?
A: 43%

Q: And the growth inhibition ([3]; at 100.0 µM)?
A: 76% (active)

Q: What about the growth inhibition [4, 17] of the same molecule?
A: 42%

Q: What about the growth inhibition [4, 18] of the same molecule?
A: 99% (active)

Q: What about the growth inhibition ([4]; at 50.0 µM) of the same molecule?
A: 78.7% (active)

Q: And the growth inhibition ([5]; at 1.2 µM)?
A: -33%

Q: And the growth inhibition ([5]; at 3.7 µM)?
A: -21%

Q: What about the growth inhibition ([5]; at 11.0 µM) of the same molecule?
A: -7%

Q: And the growth inhibition ([5]; at 33.0 µM)?
A: 41%

Q: What about the growth inhibition ([5]; at 100.0 µM) of the same molecule?
A: 77% (active)
